# Assay outcomes as filed in PubChem BioAssay.
# Compounds with a hit are over-represented: about 1.9% of the library has one in this group of screens.
# HTT aggregate = reduces HttQ103-GFP aggregates in PC12 cells. PC12 HttQ103-GFP aggregates, Acumen cytometry, 40 h. Potency, µM (highest dose often 46.1 µM), without a hit: at the highest dose activity change, negative = inhibition, hits mostly inhibitors. hit rate 1.1% among 220,000. AID 1688; note: % is set by controls: 0 for no effect and ±100 for the full control effect; nearly all actives have a fitted effect of over 60% in size
#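 Huntingtin Q103 exon 1–GFP aggregates in induced PC12 cells (100 nM tebufenozide) were quantified by cytometry from lysates, with compounds dosed in titration.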
# ERK EGF inh = EGF-driven ERK pathway inhibition; HEK293-V1b, EGF-stimulated phospho-ERK AlphaScreen; Potency, µM (titrated, usually from 11.5 µM), for the others: top-dose activity change, negative = inhibition, hits mostly inhibitors; hit rate 0.41% among 130,000; AID 1454;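 note: plate controls were stimulated vehicle wells for no effect and unstimulated vehicle basal for full effect; nearly all actives have a fitted effect of over 55% in size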
#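 Homogeneous cell-based phospho-ERK assay: HEK293/V1b cells in 1% FBS, compound 30 min then EGF 5 min, AlphaScreen luminescence. Activity normalized between DMSO and 25 nM EGF controls; AC50 from Hill modelling.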
# HTT ATP protect = cytoprotection in Huntington HTT-Q103 PC12 cell model. PC12 HTT-Q103 induced, cytoprotection, ATP luminescence, 40 h. hit rate 0.14% among 230,000. Potency, µM (highest dose often 56.4 µM), inactives show cytoprotection (ATP increase), actives largely listed as activators; note: % of control where 0% means no effect; nearly all actives have a fitted effect of over 45% in size
#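 Compounds were screened for protection of PC12 cells against cell death after tebufenozide induction (100 nM final) of mutant Huntingtin exon 1 (Q103) fused to GFP.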
# NPSR antagonist = neuropeptide S receptor (human) antagonism, cAMP | Q6W5P4 | CHO-NPSR cells, cAMP TR-FRET, antagonist mode | Potency, µM (top dose mostly 38.3 µM), inactives show top-dose activity change, negative = inhibition, actives largely listed as inhibitors | hit rate 1% among 220,000; note: % is set by controls: 0 for no effect and ±100 for the full control effect; nearly all actives have a fitted effect of over 50% in size
# Target sequence (Q6W5P4 whole entry, looked up): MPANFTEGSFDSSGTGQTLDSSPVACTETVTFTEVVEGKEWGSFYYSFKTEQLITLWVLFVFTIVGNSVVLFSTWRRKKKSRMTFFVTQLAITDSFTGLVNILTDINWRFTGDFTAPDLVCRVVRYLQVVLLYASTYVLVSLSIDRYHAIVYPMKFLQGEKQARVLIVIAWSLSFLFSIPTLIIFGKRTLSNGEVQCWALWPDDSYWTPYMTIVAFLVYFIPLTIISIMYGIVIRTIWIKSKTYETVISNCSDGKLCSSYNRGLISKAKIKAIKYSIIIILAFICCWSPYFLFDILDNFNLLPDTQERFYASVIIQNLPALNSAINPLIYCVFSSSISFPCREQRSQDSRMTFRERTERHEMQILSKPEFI
# IMPase Li inh = cell-permeable IMPase inhibitors with lithium potentiation; CHO-M1 cells, IP1 TR-FRET (IP-One), carbachol + lithium; Potency, µM (highest dose often 59.4 µM), for inactives: at the highest dose activity, negative = IMPase inhibition, usual class: inhibitors; hit rate 0.35% among 210,000; AID 1457;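 note: IP1 builds up when IMPase is blocked and the TR-FRET signal falls; plate controls were basal vehicle for no effect and high inhibitor control for full effect; nearly all actives have a fitted effect of over 50% in size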
#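 Concentration–response in CHO-M1 cells, lithium-potentiated; 30 min at 37C. IP1 detected by competitive TR-FRET after 10 min lysis at RT. Hill-fitted AC50.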
# * marks the source's active call; other numbers are inactive results; ? = inconclusive; . = no result given; ! = a repeat was not active; [ ] = another dose, or the depositor's remark. Calls come from the whole dose curve; as a rule, active = well fitted curve in the direction sought with a large enough effect; inconclusive = small, poorly fitted or top-dose-only effect, or another doubt; inactive = no such curve, though single readings can be large; an effect the other way counts as inactive or inconclusive. Potency is the fitted concentration of half-maximal effect.
SMILES,HTT aggregate,ERK EGF inh,HTT ATP protect,NPSR antagonist,IMPase Li inh
CSc1ccc(Cl)c(C(=O)NCC(C)C)c1,2µM*,.,-17.3%[0.074 µM],-4.4%[46.1 µM],19.0%[38.3 µM]
CN(C)c1ncc2nc(-c3cc(F)cc(F)c3)c(=O)n(C)c2n1,.,.,-9.3%,.,-2.2%
COc1cccc(/C=N/NC(=O)CNC(=O)C2COc3ccccc3O2)c1O (centres undefined),12.6µM*,6.8%,34.0%[10 µM],-5.1%,-4.7%
N=c1c2c(n(Cc3cccc(Cl)c3)c3c1CCC3)CCCC2,10µM*,-8.2%,-43.1%[10 µM],-12.9%,18.2%
O=C(c1csnn1)N1CCC2(CCCN(c3cccc(-c4ccccc4)c3)C2)CC1,.,-3.5%,-3.5%,.,1.2%
CC(/C=N/N1CCN(c2ccc(C)cc2)CC1)=C\c1ccccc1,-6.6%,-4.7%,3.9%[1.9 µM],16.4%,-7.1%
CN(C)c1ccc(-c2nccc(NCCN3CCOCC3)n2)cc1,.,18.2%,-30.4%,.,-0.5%
Cc1cc(NC(=O)CCN2CCC(C(N)=O)CC2)ccc1Br,-5.2%,.,5.2%,-7.8%[46.1 µM],30.3%[38.3 µM]
CC(=O)C1=C(C)NC(SCC(=O)c2ccc(Cl)c(Cl)c2)=C(C#N)C1c1ccco1 (centres undefined),12.6%,.,5.3%,10µM*,9.7%[38.3 µM]
C=CCC(C)(NCc1ccccc1)C(=O)OCC (centres undefined),.,-5.7%,17.8%,.,-1.7%
CC1CCN(S(=O)(=O)c2ccc3c(c2)oc(=O)n3CC(=O)NCc2ccc3c(c2)OCO3)CC1,8.91µM*,.,-2.1%,-23.7%[46.1 µM],10.6%[38.3 µM]
Cc1cccc(C)c1Nc1oc(-c2ccccc2)nc1-c1ccccc1,.,9.0%,9.8%,.,23.3%
COc1cccc(CN2CC(O)=C(c3nc(-c4ccc(Cl)cc4)cs3)C2=N)c1,13.0%,.,-9.2%,-29.5%[46.1 µM],5.62µM*
O=C1CCSc2ccc(Cl)cc2N1Cc1cccc(Cl)c1,22.4µM*,.,-4.6%[10 µM],?,12.1%
O=C(NCCc1cn2ccccc2n1)c1cc(COc2ccc3ncccc3c2)on1,11.2µM*,28.2µM*,-80.6%,49.1%,.
O=C(C1=C(O)C(=O)N(CCCN2CCOCC2)C1c1ccccn1)c1cc2ccccc2o1 (centres undefined),-17.5%,.,-12.1%,23.8%[46.1 µM],11.2µM*
COc1ccc(N2C(=O)CC(Sc3nc4ccccc4s3)C2=O)cc1 (centres undefined),31.6µM*,-0.5%,-136.9%,-6.0%,-1.2%
COc1ccccc1-c1cc(Nc2ccn[nH]2)ncn1,.,.,-122.5%,.,-5.6%
c1ccc(-c2c(-c3ccccc3)n(Cc3ccco3)c3ncnc(NCCCn4ccnc4)c23)cc1,?,.,-90.1%,25.1µM*,48.8%[38.3 µM]
CCCCCCCCCCCCCCCC[n+]1ccc(/C=N/O)cc1,8.91µM*,?,-35.9%[10 µM],5.01µM*,19.4%
CN(C)S(=O)(=O)c1ccc2c(c1)nc(CCC(=O)NCc1ccc(Cl)cc1)n2C,?,-14.7%,0.631µM*,-7.8%,6.8%
O=C1C=C[C@@H](O)[C@H]2[C@@H]3C(=O)N(Cc4ccccc4)C(=O)[C@@H]3CC[C@H]12,.,.,4.2%[10 µM],.,.
COC(=O)c1cc(OC)c(OC)cc1NC(=O)CN1CCCCC1,0.631µM*,.,-0.2%[0.074 µM],-1.7%[46.1 µM],5.2%[38.3 µM]
COc1ccc(NS(=O)(=O)c2cc(NC(=O)C3CC3)ccc2N2CCCCC2)cc1,?,-9.2%,-43.7%,12.6µM*,11.3%
O=C(O)CCCCn1ccc(=O)[nH]c1=O,.,.,-2.7%[10 µM],.,-3.7%
SMILES,HTT aggregate,ERK EGF inh,HTT ATP protect,NPSR antagonist,IMPase Li inh
N#C/C(=C\c1ccc(O)c(O)c1)C(=O)NCCCCc1ccccc1,.,-0.3%,-44.9%,.,32.0%
CC1(C)OC2OC(C(=O)N/N=C/c3cc(Br)ccc3O)C3OC(C)(C)OC3C2O1 (centres undefined),10µM*,-4.2%,16.4%[10 µM],1.2%,3.8%
CN(Cc1ccco1)c1ncnc2ccc(-c3ccccc3Cl)cc12,.,.,-100.3%,.,4.8%
CCCCc1cc2c(cn1)C(=O)C(C)(OC(C)=O)C(=O)C2 (centres undefined),.,.,-25.4%[10 µM],.,11.4%
CCCn1c(NCc2cc(OC)ccc2OC)nc2ccccc21,20µM*,.,-14.8%[0.074 µM],-8.0%[46.1 µM],8.1%[38.3 µM]
Cc1nn(-c2ccccc2)c(N)c1N=Nc1ccc(Cl)cc1,3.55µM*,?,-86.7%[10 µM],-20.4%,14.7%
COc1ccc(OC)c(NC(=S)NN2CCOCC2)c1,11.2µM*,.,-6.9%[10 µM],-10.7%[46.1 µM],-2.9%
COC(=O)/C(=C\C(=O)c1ccc([N+](=O)[O-])cc1)Nc1ccc(OC)cc1,7.5%[9.22 µM],12.6µM*,3.9%[10 µM],-5.3%,.
C[C@H](O)[C@H](O)[C@@H]1CNc2nc(N)[nH]c(=O)c2N1,.,.,-20.7%[1.9 µM],.,.
O=C(O)CCCC[C@H]1CCSS1,.,.,-0.6%[1.9 µM],.,.
N#CC(=C=[N-])C1=C(C#N)C(c2ccccc2F)C([n+]2ccccc2)C(O)(C2CC2)N1 (centres undefined),10.0%,.,12.9%,?,12.6µM*
COc1ccc(N(Cc2ccccc2)C(=O)CSc2nnc(Cn3nnc4ccccc43)o2)cc1,?,.,-12.4%,-20.1%[46.1 µM],7.8%[38.3 µM]
Cc1ccc(-c2cn(-c3ccccc3)c3[n+]2CCCS3)cc1,1.78µM*,4.6%,-83.5%[10 µM],-12.5%[46.1 µM],26.4%[38.3 µM]
C=C[C@]1(C)Cc2occ(C)c2C[C@H]1C(=C)C(=O)O,.,-5.9%,21.3%,.,7.9%
COc1ccc(N2CCN(C(=S)Nc3cc(C)ccc3C)CC2)cc1,-5.8%,.,-2.1%,-4.1%[46.1 µM],-8.9%[38.3 µM]
Clc1ccc(-c2cc(C3CCNCC3)[nH]n2)cc1,2.3%,-5.1%,-20.3%,7.6%,?
CCCNC(=O)c1nnsc1S(=O)c1ccc(Cl)cc1 (centres undefined),11.2µM*,-2.9%,-150.2%,-32.8%,16.1%
O=C(O)CSCC(=O)Nc1ccc(Cl)cc1C(F)(F)F,-6.4%[9.22 µM],3.4%,-24.8%,8.1%,2.7%
COc1ccc2c(C)cc(SCC(=O)N3CCOCC3)nc2c1,-6.8%,.,-23.9%,5.8%[46.1 µM],2.7%[38.3 µM]
S=c1[nH]nc(C2CCCCC2)n1/N=C/c1ccncc1,0.224µM*,28.7%,0.8%,10.6%,-3.0%
COC(=O)c1cc(Cl)c(NC(=O)/C=C/c2ccc(OC)c(OC)c2)cc1OC,4.5%,.,9.7%[10 µM],?,10µM*
O[C@@H](c1cc([C@@]23C[C@H]4CC[C@@H]2C[C@H](C4)C3)nc2c(Cl)cc(Cl)cc12)[C@@H]1CCCCN1,.,.,2.4%[10 µM],.,.
Cc1cc(C(C)(C)C)ccc1OCCCCN1CCCC1,-3.7%,-4.3%,-4.3%[10 µM],19.2%,7.8%
COc1ccccc1NC(=O)N1CCN(c2cc(-c3ccccc3)nc3ncnn23)CC1,10µM*,.,?,-20.8%[46.1 µM],6.5%[38.3 µM]
CC1=NN2C(=N)/C(=C\c3cc(C)n(-c4ccc(C)cc4)c3C)C(=O)N=C2S1,8.3%[9.22 µM],3.4%[57.5 µM],-14.5%[10 µM],12.6µM*,.
CCN(CC)c1ccc2cc(-c3nnc(-c4ccncc4)o3)c(=O)oc2c1,2.51µM*,.,-2.4%[10 µM],-10.6%[46.1 µM],3.3%[38.3 µM]
Cn1c(=O)c(CCc2ccccc2)nc2cnc(N3CCNCC3)nc21,.,-4.2%,-294.7%,.,-5.1%
O=C(CNC(=O)c1ccc(S(=O)(=O)N2CCCC2)cc1)N/N=C/c1c(Cl)cccc1Cl,11.2µM*,13.9%,-14.0%[10 µM],0.1%,19.2%
O=C(CNC(=O)c1ccccc1O)N/N=C/c1cc(Br)ccc1OC(=O)/C=C/c1ccco1,2.51µM*,11.4%,-171.7%,-46.6%,-0.7%
